About 83,000 compounds went through this panel and 20% of them were active in at least one assay; those are over-represented in the sample as a whole.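 A percent growth of 40 corresponds to 60% growth inhibition; 0 means no net growth; -100 means all cells died. Active threshold: below 10.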 Values without a mark were called inactive. Calls of active or inactive are those of the source.
Tested on: MDA-MB-468 breast
Test: NCI-60 one-dose screen, 48 h (100 = growth as untreated, 0 = no growth, -100 = all killed)
Details: 10 µM unless noted

In the case of O=C1c2cccc3cccc(c23)C(=O)N1Nc1nc(N2CCOCC2)nc(N2CCN(c3ccccc3)CC2)n1, the growth was -15.8% (active).
C=C(C)[C@@H]1CC[C@]2(C)[C@H](CC[C@@H]3[C@H]4[C@H]5OC[C@@]4(CCC5(C)C)CC[C@]32C)[C@@]1(C)CCCN was tested, and the growth was -68.2% (active).
C#CCOc1cccc(Nc2ncnc3cc(NC(=O)CCl)ccc23)c1 was tested, and the growth was -52.5% (active).
With Cc1c(C)c2c(c(C)c1OCC(=O)O)CC[C@@](C)(CCC[C@@H](C)CCC[C@@H](C)CCCC(C)C)O2 the growth was 0.25% [50 µM] (active).
In the case of COc1ccc2c(c1)OC(N)=C(C#N)C2c1cc(OC)c(OC)c(OC)c1 (stereo not given), the growth was -20.9% (active).
In the case of COc1ccc(/C=C2\CCCC3=C2NC(N)=NC3c2ccc(OC)cc2)cc1 (stereo not given), the growth was -5.61% (active).
In the case of Clc1cc(Cl)c(OCCCCCCN2CCNCC2)c(Cl)c1, the growth was -12.2% (active).
In the case of O=C(Nc1ccc2ncnc(Nc3ccc(F)c(Cl)c3)c2c1)c1ccccc1, the growth was -8.33% (active).
For CN1CCC[C@@H]1CCO[C@](C)(c1ccccc1)c1ccc(Cl)cc1, the growth was -10.5% (active).
With C/C=C/C1=CN2C(=O)c3cc(OC4OC(C)C(NC)C(C)(O)C4O)c(C)c(O)c3N=C[C@@H]2C1 (stereo not given in full) the growth was -57.5% (active).
With C/C(=C\C(=N\N=C(N)N)c1ccc(Cl)cc1)c1ccc(Cl)cc1 the growth was -92.9% (active).

First: Clc1ccc(/C=N\N=c2\scc(-c3ccc(Cl)cc3)n2/N=C/c2ccc(Cl)cc2)cc1
Second: C=CCn1c(SCC(=O)Nc2ccc(/C(C)=N\O)cc2)nnc1-c1cc(-c2ccc(Cl)cc2)nc2ccccc12
The growth of the first is higher: 115% for the first, 42.7% for the second.

Going from Cn1c(C(N)=O)cc2c1-c1nc(NC3CCCCC3)ncc1CCC2 to CCOC(=O)c1cc2c(n1Cc1ccccc1)-c1oncc1CC2, the growth falls from 93.7% to 40.1%.

First: CCCCSC1=C(Cl)CN(c2ccccc2)C1=O
Second: O=c1[nH]n(-c2ccccc2)c(=O)cc1Cl
The growth of the first is lower: 84.6% for the first, 101% for the second.

Going from O=C1Nc2ccccc2/C1=C/c1cccn1CCCCn1c2ccccc2c(=O)c2ccccc21 to O=C1Nc2ccccc2/C1=C/C(=N/c1nnc(-c2ccccc2)s1)c1ccccc1, the growth rises from 51% to 56%.

Compared with C#CCOc1cccc(/C(N)=N/C(N)=N/c2nc3ccccc3s2)c1, O=C(CBr)c1ccc(OC(=O)c2ccccc2)cc1 is higher in growth: 76.4% for the first, 116% for the second.

Compared with O=C(Nc1ccc(N=Cc2ccccc2O)cc1)NC1C=c2ccccc2=CC1 (stereo not given), c1ccc(CN2C(c3ccccc3)=Nc3ccccc3C2c2c[nH]c3ccccc23)cc1 (stereo not given) is lower in growth: 87.1% for the first, 12.4% for the second.

Compared with c1ccc(C(c2nc3ncncc3[nH]2)N2CSc3nc4ccccc4n3C2)cc1 (stereo not given), O=C(/C=C1\C=CN(CCCCCCF)c2ccccc21)n1ccc2ccccc21 is lower in growth: 94.8% for the first, 84.9% for the second.

Compared with O=c1[nH]nnc2c1ncn2C1OC(CO)C(O)C1O (stereo not given), CCN1C(=O)N(CC)C2C1NN=c1s/c(=C\c3cccnc3)c(=O)n12 (stereo not given) is lower in growth: 40.1% for the first, 23.3% for the second.

First: Nc1nc(N)c2c(n1)NC(c1ccc(C(F)(F)F)cc1)CC(c1ccc(Nc3nc(NCCO)nc(N4CCOCC4)n3)cc1)=N2 (stereo not given)
Second: O=S(=O)(NCC[C@@H]1C[C@H]1c1ccc2ccccc2c1)c1ccc(C(F)(F)F)cc1
The growth of the first is lower: 68.3% for the first, 72.3% for the second.

Going from CCCCCc1ccc(S(=O)(=O)Nc2cccc(-c3csc(NCCN4CCN(C)CC4)n3)c2)cc1 to COc1ccc(NS(=O)(=O)c2ccc(-c3cnc(C4CC4)o3)cc2)cc1, the growth falls from 87.3% to 12.5%.

First: COc1ccc2c(c1)c(-c1nnc(N)nc1-c1cn(C)c3ccccc13)cn2C
Second: COc1cc(N2CCC(N3CCN(C)CC3)CC2)ccc1Nc1ncnc(Nc2ccccc2S(=O)(=O)C(C)C)n1
The growth of the first is lower: 78.8% for the first, 110% for the second.

Compared with COc1ccc(/C=C/c2nnc(/C=C/c3ccc(OC)c(OC)c3)o2)cc1OC, COc1cc2cc(Oc3ccc(NC(=O)Nc4cc(C(F)(F)F)cc(C(F)(F)F)c4)cc3)c(C)nc2cc1OCCN(C)C is higher in growth: 19% for the first, 100% for the second.

Compared with CN(C)CCC(=O)c1ccc(O)cc1, N#CC(=C1C=CC(=NO)C=C1)c1ccccc1 is lower in growth: 107% for the first, 13.8% for the second.

Going from CC(C)CCNCC(C)(C)O to CC(C)C1=C[C@@]23CC[C@@H]4[C@](C)(CCC[C@@]4(C)C(=O)N4CCCNCC4)[C@H]2C[C@@H]1[C@H]1C(=O)CCC(=O)[C@H]13, the growth falls from 112% to 101%.

N#CSCc1ccc(CSC#N)c(Cl)c1 showed a growth of 44.1%.
